Measurements as given in the antibiotic and cytotoxicity screens of Wong et al. (2023).
Among all 39,000 compounds or so, about 3,300 (8.5%) were called active. The sample as a whole holds a higher share of actives than the screen did.

Each molecule was assayed on HepG2 (assay: cytotoxicity call (relative viability < 0.9)). Conditions: 10 µM.

Compound	cytotoxicity call
O=C(C[C@@H]1C/C=C/C[C@H](Cc2ccccc2)C(=O)N[C@H](c2ccccc2)COC1=O)NCc1ccc(Cl)cc1	active
Cc1ccc(S(=O)(=O)N(C)C[C@@H]2Oc3cc(C#Cc4ccncc4)ccc3S(=O)(=O)N([C@@H](C)CO)C[C@H]2C)cc1	active
C[C@@H]1CN([C@@H](C)CO)C(=O)c2cc(NC(=O)C3CCCCC3)ccc2O[C@@H](C)CCCCO[C@@H]1CN(C)C(=O)Nc1ccc(C(F)(F)F)cc1	inactive
C[C@H]1CN([C@@H](C)CO)C(=O)c2cc(NS(C)(=O)=O)ccc2O[C@@H]1CN(C)S(=O)(=O)c1ccc(Cl)cc1	active
C[C@H]1CN([C@@H](C)CO)C(=O)Cc2cc(NC(=O)CCCCCC(=O)Nc3ccccc3N)ccc2O[C@H]1CN(C)Cc1ccc(-c2ccccc2)cc1	active
COc1ccc2c3c([nH]c2c1)[C@@H](CO)N(C[C@]13CCN(CC1)C(=O)Nc1cccc(c1)F)C(=O)c1ccccc1	inactive
COc1ccc(S(=O)(=O)Nc2ccc3c(c2)C(=O)N([C@@H](C)CO)C[C@H](C)[C@@H](CN(C)Cc2ccc(C(F)(F)F)cc2)OCCCC[C@@H](C)O3)cc1	active
C[C@@H]1CN([C@H](C)CO)C(=O)c2cccc(NC(=O)Nc3ccc(C(F)(F)F)cc3)c2O[C@@H]1CN(C)C(=O)Nc1ccccc1	active
COc1ccc(S(=O)(=O)Nc2cccc3c2O[C@H](CN(C)Cc2ccc(Oc4ccccc4)cc2)[C@@H](C)CN([C@@H](C)CO)C3=O)cc1	inactive
CS(=O)(=O)N1C[C@H](O)COC[C@@H]2O[C@@H](CC(=O)NCCc3ccncc3)CC[C@H]21	inactive
CC(O)C1C(=O)N2C(C(=O)O)=C(SC3CNC(C(=O)N(C)C)C3)C(C)C12 (centres undefined)	inactive
C[C@@H]1CCCCO[C@H](CN(C)Cc2ccc3c(c2)OCO3)[C@H](C)CN([C@@H](C)CO)C(=O)c2cc(NS(=O)(=O)c3ccccc3)ccc2O1	active
C[C@H](CO)N1C[C@H](C)[C@@H](CN(C)Cc2ccc3c(c2)OCO3)OCCCC[C@H](C)Oc2ccc(NC(=O)Nc3cccc4ccccc34)cc2C1=O	inactive
C[C@@H]1CN([C@H](C)CO)S(=O)(=O)c2ccc(-c3cncnc3)cc2O[C@@H]1CN(C)C(=O)Cc1cccnc1	inactive
C[C@@H]1CN([C@@H](C)CO)C(=O)c2cccc(NC(=O)Nc3ccc4c(c3)OCO4)c2O[C@H]1CN(C)Cc1ccc(C(=O)Nc2ccccc2N)cc1	inactive
C[C@H]1CN([C@@H](C)CO)C(=O)c2cccc(NC(=O)C3CC3)c2O[C@H]1CN(C)Cc1ccc(-c2ccccc2)cc1	inactive
Cc1noc(C)c1NC(=O)N(C)C[C@H]1OCCCC[C@@H](C)Oc2ccc(NC(=O)Nc3cccc4ccccc34)cc2C(=O)N([C@H](C)CO)C[C@@H]1C	inactive
Cc1cc(SCc2ccc(F)cc2)c(C)cc1Cl	inactive
C[C@@H]1CN([C@H](C)CO)C(=O)c2cc(NC(=O)C3CC3)ccc2O[C@@H]1CN(C)C(=O)Nc1ccc2c(c1)OCO2	inactive
C[C@@H]1CCCCO[C@H](CN(C)C)[C@H](C)CN([C@H](C)CO)C(=O)c2cc(NC(=O)Nc3cccc4ccccc34)ccc2O1	inactive

Compound	cytotoxicity call
CC1(C)C=Cc2c(c3c(c4c(=O)c(-c5ccc(O)cc5)coc24)OC(C)(C)CC3)O1	inactive
C[C@H]1CN([C@@H](C)CO)C(=O)c2cccc(NC(=O)c3cnccn3)c2O[C@@H]1CN(C)S(=O)(=O)c1ccc(Cl)cc1	inactive
C[C@H](CO)N1C[C@H](C)[C@@H](CN(C)CC2CCCCC2)OCCCC[C@H](C)Oc2ccc(NC(=O)C3CCCCC3)cc2C1=O	inactive
Cc1noc(C)c1NC(=O)Nc1ccc2c(c1)CC(=O)N([C@@H](C)CO)C[C@H](C)[C@@H](CN(C)S(=O)(=O)c1cccs1)O2	inactive
COCC(=O)Nc1ccc2c(c1)C(=O)N(C)[C@@H]1CC[C@H](CC(=O)N3CCc4ccccc4C3)O[C@H]1CO2	inactive
C=CCOC(=O)N(C)C[C@@H]1OCCCC[C@H](C)Oc2ccc(NC(=O)Nc3ccccc3)cc2C(=O)N([C@H](C)COC(=O)c2ccccc2)C[C@H]1C	inactive
O=C(/C=C/c1ccc(O)c(O)c1)O[C@H]([C@H](OC(=O)/C=C/c1ccc(O)c(O)c1)[C@H](OC(=O)/C=C/c1ccc(O)c(O)c1)C(=O)O)[C@@H](OC(=O)/C=C/c1ccc(O)c(O)c1)C(=O)O	inactive
Cc1cc(C(=O)Nc2cccc3c2O[C@@H](CN(C)S(=O)(=O)c2ccc(Cl)cc2)[C@H](C)CN([C@@H](C)CO)C3=O)n(C)n1	inactive
C[C@H](CO)N1C[C@H](C)[C@@H](CN(C)Cc2ccc(Oc3ccccc3)cc2)Oc2ccc(NC(=O)NC3CCCCC3)cc2CC1=O	inactive
NC[C@@H]1CC(=O)N(Cc2ccccc2)C1	inactive
CC[C@@](C)(Nc1n[nH]c(=O)[nH]c1=O)C(=O)O	inactive
CC(=O)N[C@H]1C/C=C/C[C@@H](CC(=O)NCc2ccc(Cl)cc2)C(=O)NC[C@@H](c2ccccc2)OC1=O	inactive
C[C@@H]1CCCCO[C@@H](CN(C)C(=O)Nc2cccc3ccccc23)[C@H](C)CN([C@H](C)CO)C(=O)c2cc(NS(=O)(=O)c3ccc(Cl)cc3)ccc2O1	active
C[C@H](CO)N1C[C@H](C)[C@H](CN(C)Cc2ccc(Cl)c(Cl)c2)OCCCC[C@H](C)Oc2ccc(NC(=O)NC3CCCCC3)cc2C1=O	active
CCNC(=O)[C@H]1[C@H](CO)[C@H]2Cn3c(ccc(-c4cccc(OC)c4)c3=O)[C@H]2N1S(C)(=O)=O	inactive
COc1ccc(NC(=O)Nc2ccc3c(c2)CC(=O)N([C@H](C)CO)C[C@@H](C)[C@@H](CN(C)Cc2ccc(Oc4ccccc4)cc2)O3)cc1	active
CO[C@H]1CN(C)C(=O)c2ccc(NS(C)(=O)=O)cc2OC[C@H](C)N(C(=O)c2ccc3c(c2)OCO3)C[C@H]1C	inactive
C[C@@H]1CN([C@@H](C)CO)C(=O)c2cccc(NC(=O)c3ccc(-c4nccs4)cc3)c2O[C@H]1CN(C)C(=O)Nc1ccc(F)cc1	inactive
O=C(c1cccs1)N1c2ccccc2Sc2ccccc21	inactive
Nc1ncccc1O	inactive

Compound	cytotoxicity call
COc1cccc(S(=O)(=O)N(C)C[C@@H]2Oc3cc(C4=CCCC4)ccc3S(=O)(=O)N([C@H](C)CO)C[C@@H]2C)c1	inactive
O=C(C[C@@H]1CC[C@H](NC(=O)Cc2ccccn2)[C@@H](CO)O1)NCCCN1CCOCC1	inactive
C[C@H]1CCCCO[C@H](CN(C)C(=O)Nc2ccc(C(F)(F)F)cc2)[C@@H](C)CN([C@@H](C)CO)C(=O)c2cc(NC(=O)Nc3ccc(C(F)(F)F)cc3)ccc2O1	active
C[C@H](CO)N1C[C@H](C)[C@@H](CN(C)C(=O)Nc2ccccc2)Oc2ccc(NC(=O)Cn3cnnn3)cc2CC1=O	inactive
Cc1noc(C)c1S(=O)(=O)Nc1cccc2c1O[C@H](CN(C)Cc1ccc(C(=O)O)cc1)[C@H](C)CN([C@@H](C)CO)C2=O	inactive
C[C@H]1CN([C@@H](C)CO)C(=O)c2cccc(NC(=O)CCCCCC(=O)Nc3ccccc3N)c2O[C@@H]1CN(C)S(=O)(=O)c1cn(C)cn1	inactive
CN1C(=O)c2cc(NC(=O)C3CCOCC3)ccc2OC[C@@H]2O[C@H](CC(=O)NCCc3ccncc3)CC[C@@H]21	inactive
C[C@H](CO)N1C[C@H](C)[C@H](CN(C)C(=O)Nc2ccc(C(F)(F)F)cc2)Oc2ccc(NC(=O)Cc3ccccc3)cc2CC1=O	inactive
C[C@H](CO)N1C[C@H](C)[C@@H](CN(C)CC2CC2)Oc2c(NS(=O)(=O)c3ccccc3)cccc2C1=O	inactive
C[C@H]1CN([C@@H](C)CO)C(=O)Cc2cc(NC(=O)CCCN(C)C)ccc2O[C@@H]1CN(C)C(=O)NC1CCCCC1	inactive
COc1ccc(-c2cc(=O)c3c(O)c(OC)c(O[C@H]4O[C@H](CO[C@@H]5O[C@@H](C)[C@H](O)[C@@H](O)[C@H]5O)[C@@H](O)[C@H](O)[C@H]4O)cc3o2)cc1	inactive
NC(=O)CC[C@H](N)C(=O)O	inactive
C[C@H](CO)N1C[C@H](C)[C@H](CN(C)S(=O)(=O)c2cn(C)cn2)Oc2c(NC(=O)C3CCCCC3)cccc2C1=O	inactive
C[C@@H]1CCCCO[C@H](CN(C)S(C)(=O)=O)[C@H](C)CN([C@@H](C)CO)C(=O)c2cc(NC(=O)CCCN(C)C)ccc2O1	inactive
C[C@H](CO)N1C[C@H](C)[C@@H](CN(C)C(=O)CN2CCOCC2)Oc2ncc(C3=CCCCC3)cc2C1=O	inactive
O=C(C[C@H]1CC[C@H]2[C@@H](COC[C@@H](O)CN2C(=O)c2ccc3c(c2)OCO3)O1)NC1Cc2ccccc2C1	inactive
C[C@@H]1CN([C@@H](C)CO)C(=O)c2cc(-c3cccnc3)cnc2O[C@H]1CN(C)C(=O)Nc1ccc2c(c1)OCO2	inactive
C[C@H](CO)N1C[C@H](C)[C@H](CN(C)Cc2ccc3c(c2)OCO3)Oc2ccc(NC(=O)C3CC3)cc2C1=O	inactive
O=C(C[C@H]1CC[C@H]2[C@@H](COC[C@H](O)CN2S(=O)(=O)c2ccc(Cl)cc2)O1)N[C@H]1CCN(Cc2ccccc2)C1	inactive
